RAM network inh = blocks the yeast RAM network | S. cerevisiae dse1pr::URA3 reporter, 5-FOA growth OD615, 2 d; analog-sensitive cbk1-as2 kinase mutant strain | actives 1.8% (n = 190,000) | AID 868 | inhibition, % at 50 µM;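 active = inhibition above a set limit, 3 SD over mean compound inhibition, cut at about 8.4% in these data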;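 also: inhibition rescues growth on 5-FOA so higher OD means more RAM inhibition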
S1P4 antagonist = human S1P4 receptor antagonism; AID 1510; actives 0.26% (n = 220,000); inhibition, % at 4.98 µM; S1P4-expressing cells, antagonist mode, reporter read-out; O95977; in the data active = inhibition above about 29%
Target sequence (O95977 whole entry, looked up): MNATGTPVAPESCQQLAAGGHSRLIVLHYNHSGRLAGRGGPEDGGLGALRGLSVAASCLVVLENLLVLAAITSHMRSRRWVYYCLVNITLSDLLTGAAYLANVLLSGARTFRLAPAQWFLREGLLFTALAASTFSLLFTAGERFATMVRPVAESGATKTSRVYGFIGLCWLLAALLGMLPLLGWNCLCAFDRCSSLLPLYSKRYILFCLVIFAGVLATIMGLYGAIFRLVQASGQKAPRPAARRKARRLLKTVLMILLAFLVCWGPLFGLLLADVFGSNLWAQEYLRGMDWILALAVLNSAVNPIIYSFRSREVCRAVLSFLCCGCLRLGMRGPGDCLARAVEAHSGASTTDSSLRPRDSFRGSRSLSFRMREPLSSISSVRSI
S1P3 antagonist = antagonists of human S1P3 receptor; AID 485; CHO S1P3 NFAT-BLA reporter, FRET fluorescence, antagonist mode; actives 0.27% (n = 170,000); inhibition, % at 4.98 µM;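 active = inhibition above the plate cutoff, the mean inhibition of test wells on that plate plus 3 SD, cut at about 28% in these data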;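 also: cells challenged with S1P at its EC80 of 0.8 µM; blue over green emission ratio from cleaved BLA substrate after 4 h stimulation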
S1P4 ag = activates the human S1P4 receptor; AID 1509; S1P4-expressing cell line, agonist reporter assay; activation, % at 4.98 µM; actives 0.35% (n = 220,000); in the data active = activation above about 11%
ROMK mod = modulators of human ROMK potassium channel | P48048 | Tet-inducible ROMK, thallium flux fluorescence; actives lie on both sides | B-score at 10 µM | actives 2% (n = 130,000) | AID 1918;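 active = signal ratio slope over the read window, or its plate-corrected B-score, at least 3 SD from the plate mean, either direction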;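 also: B-score of the F/F0 ratio slope over 7 to 12 s after thallium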
Cl transport mod = modulates chloride dependent transport by human KCC2; KCC2 cells, thallium flux FluoZin-2 fluorescence; B-score of Tl+ flux slope (higher = more flux/activation; lower = inhibition) at 10 µM; actives 2.2% (n = 190,000); AID 1456;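 active = thallium flux slope and its plate-corrected score both differing from the plate sample mean at a set confidence after two filtering rounds, in either direction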;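 also: slope of fluorescence scaled to starting intensity during 10 to 20 s after thallium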
ROMK hit retest = confirmation of human ROMK potassium channel modulators; actives 54% (n = 3,000); shares compounds with ROMK mod; normalized thallium flux (F/F0 slope) at 10 µM; AID 1917; ROMK thallium flux, fluorescence ratio; active compounds read low;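 active = Flux at 10 µM at least 3 SD below or above vehicle control mean in one or both replicates; inconclusive = no clear call, values can overlap the other calls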
Large screens that a line does not name were inactive (follow-up assays come after a bar, where shown). In the library only some 5.1% were active in any assay of this set; here they are far more common.

O=C(COc1ccc2ccccc2c1)N1CCN(C2CCN(Cc3ccccc3)CC2)CC1	ROMK mod -3 (no result: S1P3 antagonist) | ROMK hit retest 0.061
Cc1noc(C)c1C(=O)N1CCC2(CC1)OCCO2	ROMK mod 3.1 | ROMK hit retest inactive
CN(Cc1ccccc1)Cc1ccccc1OC(=O)N(C)C	none (no result: Cl transport mod)
CC(C)CN1CCN(Cc2cccc3c2OCO3)CC1CCO (stereo not drawn)	none
Cc1ccccc1-n1c(/C=C/c2ccccn2)nc2ccccc2c1=O	none (no result: RAM network inh, ROMK mod, Cl transport mod)
CCCCn1c(=O)c(C(=O)Nc2ccsc2C(=O)OC)c(O)c2ccccc21	none
CCC(C)C1NC(=O)C(C(C)=O)=C1O (stereo not drawn)	none (no result: RAM network inh, S1P4 antagonist, S1P3 antagonist, S1P4 ag, ROMK mod)
Cc1cc(C)cc(-n2c(O)c(C=Nc3ccc(N4CCOCC4)cc3)c(=O)[nH]c2=S)c1	none
CC(=O)c1ccc2c(c1)OCO2	ROMK mod 3 | ROMK hit retest inactive
CCCCn1c(C)c(C(=O)OCC)c2c(CN3CCOCC3)c(O)ccc21	ROMK mod -2.3 (no result: S1P3 antagonist, Cl transport mod) | ROMK hit retest 0.066
O=c1[nH]c(=S)n(-c2ccc(Br)cc2)c(O)c1C=Nc1ccc(N2CCOCC2)cc1	none | ROMK hit retest 0.064
O=c1[nH]c2ccccc2o1	none
CC(C)Oc1cc(-n2c(=S)[nH]c3ccccc3c2=O)c(Cl)cc1Cl	none (no result: S1P3 antagonist, ROMK mod, Cl transport mod)
Cc1occc1C(=O)N1CCC2(CC1)OCCO2	none (no result: ROMK mod)
CCN(CC)c1ccc(N=Cc2c(O)n(CCC3=CCCCC3)c(=O)[nH]c2=O)cc1	ROMK mod -7.1 (no result: Cl transport mod) | ROMK hit retest 0.037
CC(C)Sc1nnc([C@@H](N)Cc2ccccc2)o1	none (no result: S1P3 antagonist, ROMK mod) | ROMK hit retest inactive
Cc1cccc(-n2c(O)c(/C=C3/C(c4ccccc4)=Nc4ccccc43)c(=O)[nH]c2=O)c1	none (no result: RAM network inh, ROMK mod) | ROMK hit retest 0.044
COc1cc(N2CCOCC2)ccc1/C=C1\C(=O)NC(=O)N(C2CCCCC2)C1=O	ROMK mod -2.5 | ROMK hit retest inactive
Cc1ccc2c(c1)C1CN(C)CCC1N2C(=O)/C(C#N)=C/c1ccc2c(c1)OCO2 (stereo not drawn)	ROMK mod -3.1 | ROMK hit retest 0.053
CN1CCc2nc3sc(C#N)c(N)c3c(-c3cccs3)c2C1	none (no result: S1P3 antagonist, Cl transport mod) | ROMK hit retest inconclusive
Cc1cccc(-n2c(O)c(/C=C/C=Nc3ccccc3)c(=O)[nH]c2=O)c1	none
COc1ccc(C(O)c2ccccc2OP(=O)(N(C)C)N(C)C)cc1 (stereo not drawn)	none
Cc1cccc(-n2c(-c3ccccc3)nc3ccccc3c2=O)n1	none
Cc1ccccc1-n1c(O)c(/C=C2/C(c3ccccc3)=Nc3ccccc32)c(=O)[nH]c1=O	ROMK mod -6 | ROMK hit retest 0.061
CN1C2CCC1/C(=C/c1ccccn1)C(=O)/C2=C\c1ccccn1	ROMK mod -3.8 (no result: Cl transport mod) | ROMK hit retest 0.043
CC(C)CN1CCN(Cc2c(F)cccc2Cl)CC1CCO (stereo not drawn)	none
O=c1[nH]c(=O)n(Cc2ccc(F)cc2)c(O)c1/C=N/Nc1ccccc1	none (no result: RAM network inh)
CN(CCCCC(=O)/C=N/O)Cc1ccccc1 (tested in a mixture with another compound)	ROMK mod 3.3 (no result: S1P3 antagonist, Cl transport mod) | ROMK hit retest inactive
CN1CCN(CC(=O)Nc2ccc([N+](=O)[O-])cc2C(=O)c2ccccc2)CC1	none
NCCCC(=O)OC1N=C(c2ccccc2Cl)c2cc(Br)ccc2NC1=O (stereo not drawn)	none
